The values that follow come from paper PMC6212833.

SMILES strings stand for the structures. In all, about 2,000 compounds were measured (“B-score”: median about -0.0024, highest 2% from about 4 on). This excerpt belongs to a sample that is enriched for the highest values.

The test system of the assay is Balamuthia mandrillaris (ATCC PRA-291) trophozoites, axenic culture. Nature of the assay: primary screen, b score. The following applies: 20 µM. The protocol: Screening of a clinically approved library of compounds, compiled by the Small Molecule Discovery Center (SMDC) at the UCSF, was completed at 20 µM in 0.2% DMSO. All 2,177 drugs in the library were stored as 10 mM stocks dissolved in 100% DMSO (Sigma-Aldrich) at −20°C. B. mandrillaris amoebae were resuspended in axenic medium and distributed into opaque 384-well plates (Corning) at a density of 3,000 amoebae per well using a BioMek NX liquid handler. Negative-control wells were treated with vehicle only (0.2% DMSO in axenic medium), and positive-control wells simulating total destruction of amoebae were seeded with amoeba lysate generated by 3 consecutive freeze-thaw cycles. Following 72 h of incubation, 30 µl of CellTiter Glo reagent (CTG; Promega) was added to each well. The luminescence was measured with a Promega GloMax-Multi+ plate reader at 2, 4, and 8 h after CTG addition. […] The B-score, representing a plate-based statistical approach for correcting row, column, and edge effects, was also calculated for each compound in the library (75).
In turn, `[N-]=[N+]=CC(=O)OC[C@H](N)C(=O)O` returned a B-score of 4.05.
The molecule `CC(=O)O[C@H]1C[C@H](O[C@H]2[C@@H](O)C[C@H](O[C@H]3[C@@H](O)C[C@H](O[C@H]4CC[C@@]5(C)[C@H](CC[C@@H]6[C@@H]5C[C@@H](O)[C@]5(C)[C@@H](C7=CC(=O)OC7)CC[C@]65O)C4)O[C@@H]3C)O[C@@H]2C)O[C@H](C)[C@H]1O[C@@H]1O[C@H](CO)[C@@H](O)[C@H](O)[C@H]1O` registered a B-score of 0.168.
Take `CC(C)C[C@H](CN)CC(=O)O`: the B-score came to 1.41.
As to `O=C1C[C@@H]2OCC=C3CN4CC[C@]56c7ccccc7N1[C@H]5[C@H]2[C@H]3C[C@H]46`, the B-score is 0.0173.
The result for `CN1C[C@H](CNC(=O)OCc2ccccc2)C[C@@H]2c3cccc4c3c(cn4C)C[C@H]21` reads -0.657.
